The source made the active and inactive calls.
Columns and labels:
[1] = optical density shifts of acrAB sulA E. coli – strain DRC41, OD650, 48 h, E. coli filamentation inducer project, primary screen (AID 1152); settings: higher = more signal, called active from +8 up or from −8 down;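 also: E. coli MC1000 strain DRC41 lacking acrAB efflux pump and sulA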
[2] = probe aLefty1 binding on compound microarray – biochemical, small-molecule microarray, 635/667 nm fluorescence, primary screen (AID 1153); settings: higher = more signal;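 also: score merges spot fluorescence with signal-to-noise ratio from the scanned slide images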
[3] = plasmodial surface anion channel blockers, osmotic lysis – cell-based, P. falciparum Indochina, OD700, 1 h, primary screen (AID 1154); settings: P. falciparum Indochina infected RBC osmotic lysis, higher = more signal, called active from +8 up or from −8 down
[4] = plasmodial surface anion channel blockers, osmotic lysis – cell-based, P. falciparum Indochina, OD700, 2 h, primary screen (AID 1155);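 also: lysis reports solute entry through the parasite surface anion channel PSAC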; settings: P. falciparum Indochina infected erythrocytes, higher = more signal, called active from +8 up or from −8 down
[5] = changes in parasitized red cell lysis, either direction – P. falciparum Indochina, OD700, 3 h, PSAC antagonist project, primary screen (AID 1156); settings: P. falciparum-infected erythrocytes, osmotic lysis, higher = more signal, called active from +8 up or from −8 down
[6] = plasmodial surface anion channel blockers, osmotic lysis – cell-based, P. falciparum Indochina, OD700, 18 h, primary screen (AID 1157); settings: P. falciparum Indochina infected erythrocytes, osmotic lysis OD700, 18 h; higher = more signal, called active from +8 up or from −8 down
[7] = S6 kinase pathway phospho-S6 level changes – cell-based, A549, cytoblot, luminescence, serum-stimulated, primary screen (AID 1158); settings: 5 h, higher = more signal;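 also: serum-stimulated A549 lung adenocarcinoma cells; signal is phosphorylated S6 detected by cytoblot immunostaining with HRP secondary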
[8] = molecular target: NADPH oxidase 2 (Homo sapiens) (UniProt P04839); assay: compounds shifting NOX2 Amplex Red fluorescence – cell-based, HEK293-NOX2, PMA-stimulated, NOX inhibitor project, primary screen (AID 1159); settings: 45 min, higher = more signal, called active from +8 up or from −8 down; also: test concentration not given here
[9] = molecular target: NADPH oxidase 4 (Homo sapiens) (UniProt Q9NPH5); assay: compounds shifting NOX4 Amplex Red fluorescence – cell-based, HEK293-NOX4, tetracycline-induced, NOX inhibitor project, primary screen (AID 1160); settings: HEK293-NOX4, Amplex Red H2O2 fluorescence, 45 min; higher = more signal, called active from +8 up or from −8 down
[10] = molecular target: NADPH oxidase 5 (Homo sapiens) (UniProt Q96PH1); assay: compounds shifting NOX5 Amplex Red fluorescence – cell-based, HEK293-NOX5, NOX inhibitor project, primary screen (AID 1161); settings: HEK293-NOX5, ionomycin, 45 min, higher = more signal
[11] = compound effects on lung adenocarcinoma cell viability – A549, calcein-AM fluorescence, 48 h, basal, profiling panel (AID 1162); settings: higher = more signal; also: test concentration not given here
[12] = compound effects on differentiated 3T3-L1 adipocyte viability – cell-based, 3T3-L1 adipocytes, calcein-AM fluorescence, 48 h, basal, profiling panel (AID 1163); settings: 3T3-L1 adipocytes viability, higher = more signal; also: test concentration not given here
[13] = compound effects on hepatocellular carcinoma cell viability – HepG2, calcein-AM fluorescence, 48 h, basal, profiling panel (AID 1164); settings: higher = more signal; also: test concentration not given here
[14] = compound effects on multiple myeloma cell viability – MM1S, calcein-AM fluorescence, 48 h, basal, profiling panel (AID 1165); settings: higher = more signal;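 also: viability of MM1S multiple myeloma cells under basal unstimulated conditions; test concentration not given here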
[15] = calcein-AM signal in unstimulated myeloma cells – cell-based, calcein-AM fluorescence, 48 h, PK04 Diversity Set, profiling panel (AID 1166); settings: RPMI8226 myeloma viability, higher = more signal;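 also: cells grown under basal conditions without added stimulus; test concentration not given here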
[16] = JC-1 mitochondrial signal, unstimulated HepG2 cells – cell-based, JC-1 fluorescence, 24 h, 100 nL compound, profiling panel (AID 1167); settings: HepG2 mitochondrial potential, higher = more signal; also: test concentration not given here
[17] = JC-1 mitochondrial signal, unstimulated adipocytes – cell-based, JC-1 fluorescence, 3T3-L1 adipocytes, 24 h, 100 nL compound, profiling panel (AID 1168); settings: JC-1 mitochondrial fluorescence, higher = more signal, called active from +8 up or from −8 down; also: test concentration not given here
[18] = JC-1 mitochondrial signal, unstimulated myeloma cells – cell-based, JC-1 fluorescence, RPMI8226, 24 h, 100 nL compound, profiling panel (AID 1169); settings: JC-1 mitochondrial potential fluorescence, higher = more signal; also: test concentration not given here
[19] = JC-1 mitochondrial signal, unstimulated MM1S myeloma – cell-based, JC-1 fluorescence, 24 h, 100 nL compound, profiling panel (AID 1170); settings: MM1S mitochondrial potential, higher = more signal; also: test concentration not given here
[20] = resazurin metabolic signal in A549 cells – cell-based, resazurin fluorescence, 24 h, PK04 Diversity Set, profiling panel (AID 1171); settings: A549 viability, higher = more signal, called active from +8 up or from −8 down; also: test concentration not given here

NADPH oxidase 5 (Homo sapiens), sequence (Q96PH1 whole entry, looked up): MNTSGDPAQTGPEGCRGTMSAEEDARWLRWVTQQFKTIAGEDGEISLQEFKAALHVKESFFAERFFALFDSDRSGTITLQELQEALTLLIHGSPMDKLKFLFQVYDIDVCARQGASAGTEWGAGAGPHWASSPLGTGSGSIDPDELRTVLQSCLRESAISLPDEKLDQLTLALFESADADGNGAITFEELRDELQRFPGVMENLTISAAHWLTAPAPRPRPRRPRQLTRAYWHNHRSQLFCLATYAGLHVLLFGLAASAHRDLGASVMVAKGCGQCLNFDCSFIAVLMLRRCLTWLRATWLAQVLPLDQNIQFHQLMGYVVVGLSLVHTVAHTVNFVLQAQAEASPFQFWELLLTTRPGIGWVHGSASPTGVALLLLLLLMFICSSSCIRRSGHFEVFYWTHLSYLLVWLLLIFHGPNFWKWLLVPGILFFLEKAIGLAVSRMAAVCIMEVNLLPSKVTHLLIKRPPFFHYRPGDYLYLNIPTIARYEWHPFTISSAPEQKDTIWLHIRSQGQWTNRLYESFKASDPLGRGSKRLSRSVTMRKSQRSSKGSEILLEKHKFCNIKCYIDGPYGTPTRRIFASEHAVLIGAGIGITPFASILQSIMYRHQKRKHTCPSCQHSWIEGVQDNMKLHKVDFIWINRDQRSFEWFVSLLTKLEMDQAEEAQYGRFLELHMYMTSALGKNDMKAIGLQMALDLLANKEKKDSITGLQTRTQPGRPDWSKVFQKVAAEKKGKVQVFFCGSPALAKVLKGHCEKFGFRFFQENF
NADPH oxidase 4 (Homo sapiens), sequence (Q9NPH5 whole entry, looked up): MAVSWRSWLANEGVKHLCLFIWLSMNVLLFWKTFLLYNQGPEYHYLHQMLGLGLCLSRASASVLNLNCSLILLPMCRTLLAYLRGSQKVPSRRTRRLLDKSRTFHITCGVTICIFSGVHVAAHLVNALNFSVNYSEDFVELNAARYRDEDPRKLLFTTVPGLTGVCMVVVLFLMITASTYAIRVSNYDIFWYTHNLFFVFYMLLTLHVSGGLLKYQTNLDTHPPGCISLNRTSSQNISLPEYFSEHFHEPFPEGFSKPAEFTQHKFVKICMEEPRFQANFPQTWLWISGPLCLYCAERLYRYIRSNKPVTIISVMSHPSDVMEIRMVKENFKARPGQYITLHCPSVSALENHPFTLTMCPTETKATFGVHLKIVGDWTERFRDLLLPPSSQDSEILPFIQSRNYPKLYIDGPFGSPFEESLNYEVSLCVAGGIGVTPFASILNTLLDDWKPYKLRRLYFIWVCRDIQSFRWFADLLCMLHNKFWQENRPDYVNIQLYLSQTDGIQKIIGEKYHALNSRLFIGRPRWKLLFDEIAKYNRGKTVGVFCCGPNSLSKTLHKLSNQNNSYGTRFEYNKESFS
NADPH oxidase 2 (Homo sapiens), sequence (P04839 whole entry, looked up): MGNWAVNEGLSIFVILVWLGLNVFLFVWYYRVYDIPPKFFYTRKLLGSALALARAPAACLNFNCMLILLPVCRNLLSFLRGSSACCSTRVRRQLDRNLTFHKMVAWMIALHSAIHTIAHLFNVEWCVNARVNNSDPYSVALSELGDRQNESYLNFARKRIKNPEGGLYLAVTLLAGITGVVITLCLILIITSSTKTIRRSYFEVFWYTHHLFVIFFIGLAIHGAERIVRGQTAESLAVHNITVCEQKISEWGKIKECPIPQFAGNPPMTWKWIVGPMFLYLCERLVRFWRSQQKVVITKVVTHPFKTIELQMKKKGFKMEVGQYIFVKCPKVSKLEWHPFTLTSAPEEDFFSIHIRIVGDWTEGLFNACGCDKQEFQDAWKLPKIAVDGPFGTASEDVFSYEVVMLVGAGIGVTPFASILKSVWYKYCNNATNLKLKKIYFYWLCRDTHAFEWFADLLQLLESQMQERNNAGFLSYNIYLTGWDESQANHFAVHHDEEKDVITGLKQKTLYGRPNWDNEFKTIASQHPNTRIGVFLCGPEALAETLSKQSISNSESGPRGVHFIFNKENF

With `CCOC(=O)CCN1C(=O)[C@H]2[C@H]3[C@H](O)[C@H](O)CC(=NNC(=O)OCc4ccc(OC)cc4)[C@@H]3CC[C@H]2C1=O` the z-score [1] was 0.0393 (inactive), the composite z-score [2] was 0.0288 and the z-score [3] was 6.59 (inactive). The z-score [4] was 1.07 (inactive), the z-score [5] was -0.495 (inactive) and the z-score [6] was 0.353 (inactive). For the same molecule, the z-score [7] was -0.587, the z-score [8] was -3.2 (inactive) and the z-score [9] was -0.169 (inactive). It also gave a z-score [10] of -0.974, a z-score [11] of -0.212 and a z-score [12] of -0.426. The z-score [13] was -0.367, the z-score [14] was 0.717 and the z-score [15] was 0.0819. The z-score [16] was -0.547, the z-score [17] was -0.0296 (inactive) and the z-score [18] was -0.91. For the same molecule, the z-score [19] was -1.1 and the z-score [20] was -0.807 (inactive).

With `CC1(C)OCC(C(O)C2=CCCCC2=O)CO1` (stereo not given) the z-score [1] was -3.47 (inactive), the composite z-score [2] was 0.138 and the z-score [3] was 0.0704 (inactive). The z-score [4] was 0.137 (inactive), the z-score [5] was 0.864 (inactive) and the z-score [6] was 0.348 (inactive). The z-score [7] was 0.315, the z-score [8] was 0.362 (inactive) and the z-score [9] was -0.247 (inactive). It also gave a z-score [10] of 1.07, a z-score [11] of -0.423 and a z-score [12] of 1.76. The z-score [13] was 0.588, the z-score [14] was -0.402 and the z-score [15] was -0.999. For the same molecule, the z-score [16] was 1.28, the z-score [17] was -0.0827 (inactive) and the z-score [18] was -0.606. For the same molecule, the z-score [19] was 0.724 and the z-score [20] was -0.939 (inactive).

In the case of `Cc1cc2c(nc1C)CCCN2CC(O)CN1CCN(C)CC1` (stereo not given), the z-score [1] is reported as -0.243 (inactive), the composite z-score [2] is reported as 0.0733 and the z-score [3] is reported as 0.339 (inactive). For the same molecule, the z-score [4] was 0.494 (inactive), the z-score [5] was 0.0085 (inactive) and the z-score [6] was -0.0963 (inactive). The z-score [7] was -0.542, the z-score [8] was 0.438 (inactive) and the z-score [9] was -1.07 (inactive). For the same molecule, the z-score [10] was -1.08, the z-score [11] was 0.306 and the z-score [12] was 0.411. The z-score [13] was -1.09, the z-score [14] was 0.241 and the z-score [15] was -0.342. The z-score [16] was -0.601, the z-score [17] was -0.625 (inactive) and the z-score [18] was 0.142. The z-score [19] was 0.842 and the z-score [20] was -0.726 (inactive).

For `COC(=O)[C@@H]1N=C(c2ccc(OCCCO)cc2)O[C@@H]1c1ccccc1N=[N+]=[N-]`, the z-score [1] was 0.666 (inactive), the composite z-score [2] was 0.309 and the z-score [3] was 29.3 (active). For the same molecule, the z-score [4] was 25.8 (active), the z-score [5] was 1.88 (inactive) and the z-score [6] was 5.77 (inactive). For the same molecule, the z-score [7] was 1.24, the z-score [8] was -1.24 (inactive) and the z-score [9] was -0.0584 (inactive). The z-score [10] was -2.26, the z-score [11] was 0.377 and the z-score [12] was 0.557. The z-score [13] was 0.134, the z-score [14] was -1.58 and the z-score [15] was -1.56. The z-score [16] was -0.682, the z-score [17] was 0.761 (inactive) and the z-score [18] was -0.287. The z-score [19] was -0.218 and the z-score [20] was 0.4 (inactive).

For `Cc1cc2c(nc1C)CCCN2CC(C)ON=C1[C@H]2CCn3c(=O)n(-c4ccccc4)c(=O)n3[C@H]2[C@H](O)[C@@H]2O[C@H]12` (stereo not given in full), the z-score [1] was -1.46 (inactive), the composite z-score [2] was 0.0037 and the z-score [3] was 1.21 (inactive). For the same molecule, the z-score [4] was 0.283 (inactive), the z-score [5] was 1.27 (inactive) and the z-score [6] was 0.513 (inactive). For the same molecule, the z-score [7] was -0.415, the z-score [8] was -0.435 (inactive) and the z-score [9] was -0.00359 (inactive). For the same molecule, the z-score [10] was -0.832, the z-score [11] was -0.457 and the z-score [12] was 0.0888. For the same molecule, the z-score [13] was -0.56, the z-score [14] was -1.83 and the z-score [15] was -0.0008. The z-score [16] was -0.788, the z-score [17] was -1.38 (inactive) and the z-score [18] was 0.477. The z-score [19] was 0.327 and the z-score [20] was -0.702 (inactive).

For `COC(=O)[C@@]1(Cc2ccc(F)cc2)[C@H]2c3cc(C(=O)N(C)C)n(Cc4ccc(OC)c(OC)c4)c3C[C@H]2CN1C(=O)c1ccccc1`, the z-score [1] was -1.19 (inactive), the composite z-score [2] was 0.109 and the z-score [3] was 0.933 (inactive). For the same molecule, the z-score [4] was -0.512 (inactive), the z-score [5] was 0.746 (inactive) and the z-score [6] was -1.37 (inactive). For the same molecule, the z-score [7] was 2.19, the z-score [8] was -3.29 (inactive) and the z-score [9] was -1.97 (inactive). For the same molecule, the z-score [10] was -4.09, the z-score [11] was -0.74 and the z-score [12] was 0.272. It also gave a z-score [13] of -1.36, a z-score [14] of -1.13 and a z-score [15] of -2.04. For the same molecule, the z-score [16] was 0.594, the z-score [17] was -0.512 (inactive) and the z-score [18] was 0.0709. The z-score [19] was -0.7 and the z-score [20] was -0.507 (inactive).

In the case of `O=C1C[C@@H](O)[C@@H](O)[C@@H]2[C@@H]3C(=O)N(Cc4ccc5c(c4)OCO5)C(=O)[C@@H]3CC[C@@H]12`, the z-score [1] is reported as 0.306 (inactive), the composite z-score [2] is reported as -0.103 and the z-score [3] is reported as 4.63 (inactive). The z-score [4] was 0.632 (inactive), the z-score [5] was 0.311 (inactive) and the z-score [6] was 0.182 (inactive). For the same molecule, the z-score [7] was -0.352, the z-score [8] was 0.323 (inactive) and the z-score [9] was -0.209 (inactive). It also gave a z-score [10] of -0.246, a z-score [11] of 0.254 and a z-score [12] of 0.797. The z-score [13] was 0.0538, the z-score [14] was 0.339 and the z-score [15] was -0.205. For the same molecule, the z-score [16] was -0.32, the z-score [17] was -0.409 (inactive) and the z-score [18] was -0.893. The z-score [19] was 0.358 and the z-score [20] was -0.14 (inactive).

For `CN1C(=O)[C@@]2(CCC(=O)OC(C)(C)C)N=C(c3ccc(OCCCO)cc3)O[C@H]2c2ccccc21`, the z-score [1] was 1.02 (inactive), the composite z-score [2] was 0.0959 and the z-score [3] was 30.8 (active). For the same molecule, the z-score [4] was 26.6 (active), the z-score [5] was 1.7 (inactive) and the z-score [6] was 1.11 (inactive). For the same molecule, the z-score [7] was 1.09, the z-score [8] was -2.05 (inactive) and the z-score [9] was 0.112 (inactive). The z-score [10] was -1.43, the z-score [11] was 0.575 and the z-score [12] was 1.36. The z-score [13] was -0.614, the z-score [14] was -1.85 and the z-score [15] was -3.45. The z-score [16] was 0.543, the z-score [17] was -0.207 (inactive) and the z-score [18] was -1.18. The z-score [19] was -0.696 and the z-score [20] was -0.54 (inactive).

In the case of `CN1C(=O)C2C(C1=O)C1C=C(CCCO)C2C(c2ccc(CN3CCCC3)cc2)N1C` (stereo not given), the z-score [1] is reported as -0.204 (inactive), the composite z-score [2] is reported as 0.0811 and the z-score [3] is reported as 1.51 (inactive). For the same molecule, the z-score [4] was 0.621 (inactive), the z-score [5] was 0.914 (inactive) and the z-score [6] was 0.378 (inactive). The z-score [7] was 0.318, the z-score [8] was -2.14 (inactive) and the z-score [9] was -1.25 (inactive). The z-score [10] was -0.91, the z-score [11] was -0.259 and the z-score [12] was 0.617. For the same molecule, the z-score [13] was -0.94, the z-score [14] was 0.312 and the z-score [15] was -1.55. The z-score [16] was 0.48, the z-score [17] was -0.319 (inactive) and the z-score [18] was -0.667. For the same molecule, the z-score [19] was 0.287 and the z-score [20] was -1.1 (inactive).
